# Source: PubChem BioAssay (EPA / NIEHS)
# Records with an inconclusive call do not appear. Activity calls are given as the source filed them. How the source made its calls: active means hit-call score of the fitted dose curve at least 0.9, where 1 is the maximum; inconclusive means response in the unintended direction; inactive means score below 0.9.
# Read-out: ABC Transporter (ABCB11), ABCB11 (gene 8647)
# Assay: CLD_ABCB11_48hr: CellzDirect (CLD) Gene Expression Assay for ABC Transporter (ABCB11) at 48 hours (AID 2283697)
# Protocol: CLD_48hr is a cell-based, multiplexed-readout assay that uses hepatocyte, a human liver primary cell, with measurements taken at 48 hours after chemical dosing in a 96-well plate.CLD_ABCB11_48hr is one of 16 assay component(s) measured or calculated from the CLD_48hr assay. It is designed to make measurements of mRNA induction, a form of inducible reporter, as detected with chemiluminescence signals by Quantitative Nuclease Protection Assay (qNPA) technology.Data from the assay component CLD_ABCB11_48hr was analyzed at the endpoint, CLD_ABCB11_48hr, in the positive analysis fitting direction relative to DMSO as the negative control and baseline of activity. Using a type of inducible reporter, gain-of-signal activity can be used to understand changes in the reporter gene as they relate to the gene ABCB11. Furthermore, this assay endpoint can be referred to as a primary readout. To generalize the intended target to other relatable targets, this assay endpoint is annotated to the transporter intended target family, where subfamily is ABC transporter.
# Human hepatocyte cultures were treated daily for two consecutive days with fresh dosing solutions containing appropriate concentrations of the 320 ToxCast chemicals (chemical identities were blinded to CellzDirect and other ToxCast collaborators), vehicle control (0.2% DMSO), and positive control inducers as summarized in Table 1. Due to the large number of treatment groups and chemicals examined, the ToxCast chemicals were divided into two groups (spanning two independent cultures of hepatocytes from separate donor preparations (Hu778: ToxCast plates 1 and 2; Hu776: ToxCast plates 3 and 4). Each preparation of human hepatocyte cultures was treated with respective vehicle control, medium only control, set of six positive controls/reference chemicals for the five hepatic receptor pathways, and a subset of eight of the ToxCast chemicals (indoxacarb, pyrithiobac-sodium, norflurazon, cyhalofop-butyl, methomyl, thiram, acetochlor, and propiconazole). These replicate data, coupled with internal replicates designed within the blinded ToxCast chemical library, provided additional data to evaluate interindividual differences between hepatocyte preparations and their potential impact on chemical profiles.Cell morphology and integrity were evaluated using phase-contrast microscopy as an indicator of hepatocyte cell health (Tyson & Green, 1987). Cultures for each treatment group (i.e., media, vehicle [0.2% DMSO], positive control inducers [multiple concentrations], and the ToxCast chemicals [multiple concentrations]) were observed and cell morphology was assessed relative to vehicle control cultures at each harvest time point (0, 6, 24, or 48 h). […] Images were evaluated at the conclusion of the study to assess changes in cell integrity and account for the effects of chemical exposure on uncharacteristic changes in concentration-dependent gene expression profiles. The results from these determinations of apparent cytotoxicity were annotated (yes/no) alongside the corresponding qNPA data for reference.At the conclusion of each treatment period, hepatocyte cultures (96-well) were washed with 1 volume of HBSS, lysed by addition of 25 ul ArrayPlate lysis buffer (HTG, Tucson, AZ), and 70 ul/well of Denaturation Oil, denatured by incubation at 95C for 10 min, and frozen at approximately -70C until analysis by nuclease protection assay (qNPA) (Roberts et al., 2007). For qNPA analysis, cell lysates were thawed at 50C for approximately 30 min, qNPA probes were added, and samples were incubated at 95C for 10 min to begin the detection process by denaturing the target RNA, dissociating the duplexes and secondary structure hybridization. At the conclusion of the hybridization period, S1 nuclease reagent was added to each sample to digest all nonprotected nucleotides at 50C for 60-90 min. […]
SMILES,outcome,AC50
COc1cc(OC)nc(Sc2cccc(Cl)c2C(=O)O)n1,inactive,
CC(COc1ccc(Oc2ccccc2)cc1)Oc1ccccn1 (configuration not stated),inactive,
CCOP(=S)(OCC)Oc1ccc2c(C)c(Cl)c(=O)oc2c1,inactive,
COP(=O)(OC)SCn1c(=O)oc2cc(Cl)cnc21,inactive,
CC(C)=CC1C(C(=O)OCN2C(=O)C3=C(CCCC3)C2=O)C1(C)C (configuration not stated),inactive,
CCCOc1nn(C(=O)NS(=O)(=O)c2ccccc2C(=O)OC)c(=O)n1C,inactive,
CCCCOC(=O)c1ccccc1C(=O)O,inactive,
CCC(=NOC/C=C/Cl)C1=C(O)CC(C2CCOCC2)CC1=O (configuration not stated),inactive,
CCCSP(=O)(OCC)Oc1ccc(Br)cc1Cl (configuration not stated),inactive,
CN(C)NC(=O)CCC(=O)O,inactive,
C[N+]1(C)CCCCC1,inactive,
CN(C)C(=O)Nc1cccc(C(F)(F)F)c1,inactive,
CCCCSP(=O)(SCCCC)SCCCC,inactive,
CCOC(=O)CC(SP(=O)(OC)OC)C(=O)OCC (configuration not stated),inactive,
COP(=O)(NC(C)=O)SC (configuration not stated),inactive,
N#CSCSC#N,inactive,
O=c1ccc(=O)[nH][nH]1,inactive,
COP(=O)(OC)C(O)C(Cl)(Cl)Cl (configuration not stated),inactive,
COc1cccc(C(=O)NN(C(=O)c2cc(C)cc(C)c2)C(C)(C)C)c1C,inactive,
CCOP(=O)(OCC)Oc1cc(C)nc(C(C)C)n1,inactive,
CC1=NNC(=O)N(/N=C/c2cccnc2)C1,inactive,
CC[C@H](C)[C@H]1O[C@]2(C=C[C@@H]1C)C[C@@H]1C[C@@H](C/C=C(\C)[C@@H](O[C@H]3C[C@H](OC)[C@@H](O[C@H]4C[C@H](OC)[C@@H](NC)[C@H](C)O4)[C@H](C)O3)[C@@H](C)/C=C/C=C3\CO[C@@H]4[C@H](O)C(C)=C[C@@H](C(=O)O1)[C@]34O)O2,inactive,
CCOP(=O)(SC(C)CC)N1CCSC1=O (configuration not stated),inactive,
C=C(C)[C@H]1Cc2c(ccc3c2O[C@@H]2COc4cc(OC)c(OC)cc4[C@@H]2C3=O)O1,,3.73 µM (active)
CCCCOC(=O)[C@@H](C)Oc1ccc(Oc2ccc(C#N)cc2F)cc1,inactive,
CN(C)[C@@H]1C(=O)C(C(N)=O)=C(O)[C@@]2(O)C(=O)C3=C(O)c4c(O)cccc4[C@@](C)(O)[C@H]3[C@H](O)[C@@H]12,inactive,
CCOP(=S)(Oc1cnc(C(C)(C)C)nc1)OC(C)C (configuration not stated),inactive,
